Consider 40 compounds from PubChem BioAssay (Tox21).

Where “and” joins values, the source holds several entries; their conditions need not be identical. Identical values can stand only once. Results filed as inconclusive are left out. Entries that show only a call come without a potency. Some structures have more than one record in an assay (separate samples or runs), and their calls can disagree. Calls of active or inactive are those of the source. Calls follow the shape of the dose curve; as a rule, active = well fitted activation curve with a large enough effect in the repeat runs; inconclusive = weak or mixed curves; inactive = flat fitted curve, though single readings scatter.
Potency is read from the fitted curve at half-maximal effect.

A short description of the experiment: A CellTox Green Cytotoxicity Assay to monitor cytotoxicity in HepG2 cells - 40 hour (AID 1224879). Also: nearly all actives have a fitted effect of over 40% in size. Particulars: CellTox Green fluorescence; series mostly up to 76.8 µM. The text has this:
National Center for Advancing Translational Sciences [NCATS]
NIH Chemical Genomics Center [NCGC]
U.S. Environmental Protection Agency [EPA]
National Institutes of Environmental Health Sciences [NIEHS]
National Toxicology Program [NTP]
Cell-based models are critical for drug discovery. Determining the natural cytotoxic effects resulting from test compounds is an essential research activity. A CellTox Green Cytotoxicity Assay to monitor cytotoxicity in real time of continues cell culture during 40 hours of the compound treatment was used to screen Tox21 10K library compounds in HepG2 cells. CellTox Green Cytotoxicity Assay is a nonlytic, homogeneous, biofluorescent method to measure cytotoxicity in cell culture after experimental manipulation. The assay system uses a proprietary asymmetric cyanine dye that is excluded from viable cells but preferentially stains the dead cell's DNA. […] Viable cells produce no appreciable increases in fluorescence. Therefore, the fluorescence signal produced by the binding interaction with dead cell DNA is proportional to cytotoxicity.
The mixture of HepG2 cell suspension and reagents were dispensed at 600cells/6 ul/well in 1536-well tissue culture treated black solid bottom plates using a Multidrop dispenser. After the assay plates were incubated at a 37 C/5% CO2 incubator for 5 hours, 23 nL of compounds dissolved in DMSO, positive and negative controls was transferred to the assay plate by a pintool work station. The plates were incubated at 37 C for 40 hours. The fluorescence intensity were measured at 0h, 8h, 16h, 24h, 32h and 40h time points using ViewLux plate reader during compound treatment.
`N#Cc1nn(-c2c(Cl)cc(C(F)(F)F)cc2Cl)c(N)c1S(=O)C(F)(F)F` (stereo not given): the Potency result is “inactive”.

Turning to `Oc1ccc(Cl)cc1Cl`, the Potency entry is “inactive”.

Regarding `[Cl-].[Cl-].[Cl-].[Fe+3]`, the Potency entry is “inactive”.

As for `CCC[CH2][Sn]([Cl])([Cl])[CH2]CCC`, the Potency was 313 nM (active) and 309 nM (active).

With `O=NN1CCOCC1`, the Potency result was “inactive”.

For the compound `CCOC(=O)c1ccccc1N`, the Potency result was “inactive and 54.9 µM (active)”.

In the case of `CC1CC(=O)O1` (stereo not given), the Potency result was “inactive”.

As for `O=NN(c1ccccc1)c1ccccc1`, the Potency result is “inactive”.

For `Nc1ccc2ccccc2c1`, the Potency result was “inactive”.

On to `Nc1ncn[nH]1`, for which the Potency result is “inactive”.

Turning to `CN(C)c1nc(=O)n(C2CCCCC2)c(=O)n1C`, the Potency entry is “inactive”.

Turning to `C=C(C)C#N`, the Potency entry is “inactive”.

Consider `ClCC(Cl)CCl`, for which the Potency result is “inactive”.

As to `CS(=O)(=O)NC(=O)c1cc(Oc2ccc(C(F)(F)F)cc2Cl)ccc1[N+](=O)[O-]`, the Potency entry is “inactive”.

As to `CCOS(=O)(=O)OCC`, the Potency result is “inactive”.

As for `CSc1nc(NC(C)C)nc(NC(C)C)n1`, the Potency entry was “inactive”.

For `COP(=O)(NC(C)=O)SC` (stereo not given), the Potency result is “inactive”.

Take `CC[n+]1c(-c2ccccc2)c2cc(N)ccc2c2ccc(N)cc21`: the Potency result was “inactive”.

`CC(C)COC(=O)c1ccccc1C(=O)OCC(C)C`: the Potency result was “inactive”.

Regarding `NC(=O)CN1CCCC1=O`, the Potency entry is “inactive”.

As to `N#CC(c1ccccc1)c1ccccc1`, the Potency entry was “inactive”.

As to `O=C(O)c1nn(Cc2ccc(Cl)cc2Cl)c2ccccc12`, the Potency result was “inactive and 95.2 nM (active)”.

On to `O=C1Nc2ccc(Cl)cc2C(c2ccccc2)=NC1O` (stereo not given), for which the Potency entry is “inactive”.

Take `CNC(=O)Oc1cccc2c1OC(C)(C)C2`: the Potency entry was “inactive”.

Consider `N#Cc1c(Cl)c(Cl)c(Cl)c(C#N)c1Cl`, for which the Potency was 19.1 µM (active) and 2.45 µM (active).

Take `O=C(O)CF`: the Potency result was “inactive and 19.5 µM (active)”.

For `NN=C(N)N`, the Potency entry was “inactive”.

On to `CCOP(=O)(OCC)OCC`, for which the Potency result is “inactive”.

With `CCCCCCCC[N+](C)(CCCCCCCC)CCCCCCCC`, the Potency was 13.8 µM (active) and 19.5 µM (active).

`CCN(CC)C(=O)C(C)Oc1cccc2ccccc12` (stereo not given): the Potency result is “inactive”.

With `COP(=S)(OC)SCn1nnc2ccccc2c1=O`, the Potency entry is “inactive”.

Take `CCCCOCCOC(C)=O`: the Potency result was “inactive”.

`O=[N+]([O-])/N=C1\NCCN1Cc1ccc(Cl)nc1`: the Potency result is “inactive”.

On to `C[N+](C)(C)CC(=O)O`, for which the Potency entry was “inactive”.

Regarding `c1ccc(C2CO2)cc1` (stereo not given), the Potency entry is “inactive”.

`CCOP(=O)(O)OCC` (tested in a mixture with another compound): the Potency result was “inactive and 34.4 µM (active)”.

In the case of `Brc1ccc(Br)cc1`, the Potency result was “inactive”.

In the case of `CCCCCCCCCCCCCl`, the Potency result was “inactive and 12.3 µM (active)”.

Consider `Clc1cccc(Cl)c1`, for which the Potency entry is “inactive”.

Take `Oc1ccc(Cl)cc1Cc1ccccc1`: the Potency entry was “inactive and 19.7 µM (active)”.
